From publication PMC4336329 (PLoS ONE, 2015)
The whole screen tested about 310,000 compounds, of which about 14,000 (4.5%) showed an effect of 50% or more. The effect is printed as a negative number. Many of the other results were omitted from the sample, so strong results are more common in it than they were.

What follows are molecules tested against human ether-à-go-go-related gene (hERG) potassium channel (human, UniProt Q12809) (assay: primary screen, population patch clamp on CHO cells stably expressing hERG; higher = less effect of the substance).
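Note: peak tail current of the secondary pulse compared with the same well before compound.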

Chain of human ether-à-go-go-related gene (hERG) potassium channel (Q12809 whole entry, looked up): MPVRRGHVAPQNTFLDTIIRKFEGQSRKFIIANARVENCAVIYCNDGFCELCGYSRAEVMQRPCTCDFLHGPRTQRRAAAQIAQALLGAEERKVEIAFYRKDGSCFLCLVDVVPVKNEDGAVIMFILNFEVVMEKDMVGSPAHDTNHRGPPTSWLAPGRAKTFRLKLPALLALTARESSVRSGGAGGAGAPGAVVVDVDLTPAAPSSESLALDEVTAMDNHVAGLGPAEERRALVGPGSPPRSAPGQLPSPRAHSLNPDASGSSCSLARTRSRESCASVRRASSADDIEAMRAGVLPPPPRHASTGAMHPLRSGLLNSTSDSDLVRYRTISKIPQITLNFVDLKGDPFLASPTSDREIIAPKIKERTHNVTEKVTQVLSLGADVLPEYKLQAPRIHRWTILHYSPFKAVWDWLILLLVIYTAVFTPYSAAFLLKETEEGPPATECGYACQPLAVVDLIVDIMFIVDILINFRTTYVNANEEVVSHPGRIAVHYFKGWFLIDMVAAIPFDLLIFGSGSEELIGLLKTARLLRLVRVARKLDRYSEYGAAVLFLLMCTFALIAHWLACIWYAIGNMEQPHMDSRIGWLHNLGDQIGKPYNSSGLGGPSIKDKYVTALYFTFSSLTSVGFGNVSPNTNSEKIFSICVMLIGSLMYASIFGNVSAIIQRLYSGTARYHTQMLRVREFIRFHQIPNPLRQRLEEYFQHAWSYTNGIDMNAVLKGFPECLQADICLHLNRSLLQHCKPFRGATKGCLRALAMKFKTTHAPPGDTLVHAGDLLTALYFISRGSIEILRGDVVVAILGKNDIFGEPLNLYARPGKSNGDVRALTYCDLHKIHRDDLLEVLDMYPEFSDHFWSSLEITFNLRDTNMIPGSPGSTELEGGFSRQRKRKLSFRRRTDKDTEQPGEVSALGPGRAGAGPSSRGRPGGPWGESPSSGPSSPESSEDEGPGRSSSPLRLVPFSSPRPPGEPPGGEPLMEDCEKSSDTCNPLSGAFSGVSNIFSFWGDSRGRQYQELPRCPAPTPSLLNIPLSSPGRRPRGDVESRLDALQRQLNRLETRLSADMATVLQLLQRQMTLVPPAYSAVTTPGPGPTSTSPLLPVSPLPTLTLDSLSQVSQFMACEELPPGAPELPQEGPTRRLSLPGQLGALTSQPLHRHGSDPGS

SMILES | hERG current change (%, negative = inhibition) at 10uM
CCCCSc1nc(CCC)cc(=O)[nH]1 | -7.39%
O=C(NCCCN1CCOCC1)c1sc2ccccc2c1Cl | -9.81%
Cc1ccc(S(=O)(=O)Cc2ccc(C(=O)N3CCc4ccccc4C3)o2)cc1 | -62.2%
COc1ccc(C2c3c(ncn(CCCN4CCOCC4)c3=N)Oc3ccc4ccccc4c32)cc1OC (stereo not drawn) | -51.3%
CCCn1cnc2cc(NCc3ccccc3O)ccc21 | -0.21%
CN(C(=O)CSc1nc(-c2ccccc2)cs1)C1CCS(=O)(=O)C1 (stereo not drawn) | -19.6%
CCN1CCc2nc(NC(=O)c3cc(F)c(F)cc3Cl)sc2C1 | -34.2%
Cc1ccc2c(c1)sc(C)[n+]2CCCS(=O)(=O)[O-] | 29.7%
Cc1cc2cc3c(C)cc(=O)oc3c(C)c2o1 | 19.8%
O=C(Nc1cccnc1)C1CCCN(c2ncnc3c2nc2n3CCCCC2)C1 (stereo not drawn) | -36%
COCCCNC(=O)c1ccc2c(c1)OCO2 | -9.98%
Cc1ccc(C)n1-c1ncc(Br)cn1 | 6.58%
COc1ccccc1-n1c(O)c(C=NCCN2CCNCC2)c(=O)[nH]c1=O | 14.4%
O=C(NCc1ccccn1)c1cc(S(=O)(=O)N2CCCCC2)ccc1Cl | 3.78%
Cc1ccccc1-n1cnnc1SCC(=O)N1CCN(c2ccccc2)CC1 | -57.7%
Cc1ccc(Nc2ncccc2C(N)=O)cc1 | 19.5%
Cc1ccc(NC(=O)C2Cc3ccccc3C(=O)O2)cc1 (stereo not drawn) | 13%
COC(=O)c1cc2c(ccn2-c2ccc(F)cc2)n1CC(=O)C(C)(C)C | 14.3%
COc1ccccc1N1CCN(C2=Nc3cccc4cccc2c34)CC1 | -71.5%
C/C(=N\NC(=O)CN(c1ccc(C)cc1)S(C)(=O)=O)c1cccs1 | -8.31%
COc1ccc(-c2cc(C(=O)N3CC4(C)CC3CC(C)(C)C4)no2)cc1OC (stereo not drawn) | -20.1%
CCn1c(SCC(=O)Nc2ccccc2)nnc1-c1cccs1 | -70.8%
CCN(CC)CCN(C(=O)c1ccc2c(c1)OCCO2)c1nc2cc(C)cc(C)c2s1.Cl | -69.9%

SMILES | hERG current change (%, negative = inhibition) at 10uM
Cc1ccc(S(=O)(=O)N(C(=N)N)c2nc(N(C)C)nc(N(C)C)n2)cc1 | 4.96%
COCCOC(=O)c1c(N)n(Cc2ccco2)c2nc3ccccc3nc12 | -56.7%
O=C(Nc1ccccc1N1CCCC1)c1ccc(Cl)c(S(=O)(=O)N2CCOCC2)c1 | -41.4%
COc1ccccc1Cn1c(=O)c2ccccc2n2c(SCc3csc(C)n3)nnc12 | -6.34%
CN1CCN(c2nc(-c3ccccc3)c3cc(Cl)ccc3n2)CC1 | -48.1%
CN(C)c1cc(-c2ccc(Cl)cc2)oc(=O)c1Cl | -6.67%
O=[N+]([O-])c1cccc(-c2nc3ccc([N+](=O)[O-])cc3[nH]2)c1 | 8.34%
O=C(Nc1nccs1)c1ccc(F)c(S(=O)(=O)N2CCOCC2)c1 | -18.8%
CC(=O)N1CC[n+]2c(-c3ccc([N+](=O)[O-])cc3)csc21.[Br-] | -68.9%
CCOC(=O)c1cnc2c(C)c(Cl)ccc2c1N1CCN(CC)CC1.Cl | -29.5%
CN1CCN(Cc2nc3ccccc3c(=O)n2Cc2nc(-c3ccc([N+](=O)[O-])cc3)cs2)CC1 | -73.8%
Cc1nnc(SCC(=O)NCc2ccccc2)[nH]c1=O | -7.09%
CCN(CC)C(=O)Oc1nnc(SC(C)C)n1-c1ccc(Cl)c(Cl)c1 | -7.2%
Cc1nc2ccccc2nc1OCC(=O)Nc1ccccc1 | 14.8%
Cc1onc(-c2c(Cl)cccc2Cl)c1C(=O)O/N=C(\C#N)c1c(Cl)cccc1Cl | 9.4%
COc1ccc(NC(=O)c2c(NC(=O)CNCc3ccco3)sc3c2CCC3)cc1 | 17.8%
Cc1cc(NC(=S)NC(=O)c2ccco2)c2ccccc2n1 | -1.51%
O=C(O/N=C\c1ccc(N2CCOCC2)c([N+](=O)[O-])c1)c1ccc(F)cc1 | -6.14%
CCOc1ccccc1NC(=O)NCc1ccccc1 | 0.101%
Cc1cccn2c(=O)c3cc(C(=O)NC4CCCCCC4)sc3nc12 | 9.51%
CCc1c(C)nc2ncnn2c1N1CCC(C(=O)NCc2cccs2)CC1 | -44.4%
COC(=O)c1cc(Cl)c(NC(=O)/C=C/c2ccc(Cl)cc2)cc1OC | -15.7%
